Experimental findings from PubChem BioAssay (NCI) are described below.

The structures appear in SMILES notation. The panel holds about 83,000 compounds, 20% with a hit somewhere; the sample as a whole holds those more often.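 Testing used 96-well plates and a 48-hour single-concentration exposure. Example: -40 means 40% of the starting cells died.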 Activity calls are given as the source filed them. The calls were made as follows: active = growth percent below 10; inactive = the rest.

For the assay, the system named is MDA-MB-468 breast. Briefly: NCI-60 one-dose screen, 48 h (100 = growth as untreated, 0 = no growth, -100 = all killed). The note with it: 10 µM unless noted.
As for `C[C@]12CCC(=O)C=C1CC[C@H]1[C@@H]3C[C@@H](O)[C@](O)(C(=O)CO)[C@@]3(C)C[C@H](O)[C@@]12F`, the growth is 128% (inactive). On to `COc1ccc(C(=O)Nc2cccc(C3CCc4c(cc(OC)c(OC)c4OC)O3)c2)cc1` (stereo not given), for which the growth is 12.4% (inactive). For `CN(C)c1ccc(/C=N/NC(=O)COc2cc(=O)n(C)c3ccccc23)cc1`, the growth is 105% (inactive). For the compound `CN1CCN(Cc2ccc(NC(=O)c3cccc(C#Cc4cnc(N)c5ncccc45)c3F)cc2C(F)(F)F)CC1`, the growth was 70.6% (inactive).

For `COc1ccc(OC)c(-c2nc(SCC(=O)c3ccc(Br)cc3)nc(Nc3ccc(S(N)(=O)=O)cc3)c2C#N)c1`, the growth is 43.9% (inactive). The same measure for `CN(CSc1ccc(Cl)cc1)c1ccc(CSc2ccc(Cl)cc2)cc1`: 17.2% (inactive); for `C=C1C(=O)O[C@H]2[C@H]1CC/C(COC(=O)/C=C\C(=O)NCc1ccc(Cn3c(=O)sn(CCI)c3=O)cc1)=C\CC[C@@]1(C)O[C@@H]21`: -36.2% (active); for `CC(C)c1ccc(-n2c(=S)[nH]c3sc4cc(O)ccc4c3c2=O)cc1`: 96.5% (inactive).

As to `Cc1ncc(C(=O)Nc2ccc(CN3CCN(C)CC3)c(C(F)(F)F)c2)cc1C#Cc1cnc(N)c2cnccc12`, the growth is -6.82% (active). As to `CCN1C(=O)N(CC)C2Nn3c(s/c(=C4\C(=O)Nc5ccccc54)c3=O)=NC21` (stereo not given), the growth was 5.05% (active).

For the compound `COc1ccc(Cl)cc1NC(=O)c1cc2c(n1C)-c1nc(NC(=O)C(C)C)sc1CC2`, the growth was 88.5% (inactive). On to `COC(=O)/C=C1\S/C(=N\NC(=O)c2cc3ccc2/C=C\c2ccc(cc2)/C=C\3)N(Cc2ccccc2)C1=O`, for which the growth was 21.1% (inactive). The same measure for `COc1ccc(C(=O)c2sc3nc(C)cc(C)c3c2N)cc1OC`: 88% (inactive).

As to `O=C1c2ccc3c4c(ccc(c24)C(=O)N1CCCNCc1ccccc1F)C(=O)N(CCCNCc1ccccc1F)C3=O`, the growth was -95.1% (active). Regarding `CC1(C)[C@@H](O)CC[C@]2(C)[C@H]3CC[C@@H]4[C@H]5[C@H](c6cn(-c7ccccc7)nn6)CC[C@]5(CO)CC[C@@]4(C)[C@]3(C)CC[C@@H]12`, the growth is 65.4% (inactive). On to `Cc1ccc[n+](CCC(N)=O)c1`, for which the growth is 108% (inactive). Regarding `CCOC(=O)Nc1ccc2c(ccn2C(=O)c2cccc(F)c2)c1`, the growth was 34.5% (inactive). As to `COc1cc(/C=C\c2cc(OC)c(OC)c(OC)c2)cc(N/C=C\C(=O)c2c[nH]c3ccccc23)c1OC`, the growth is -55.8% (active). Consider `COc1ccc(CNc2c3ccccc3nc3ccccc23)c(OC)c1`, for which the growth is 4.83% (active). Turning to `CCCCCc1ccc(S(=O)(=O)Nc2cc(-c3csc(N)n3)ccc2OC)cc1`, the growth was 78.7% (inactive). For the compound `COc1cc(-c2nc(-c3nnc(-c4cccnc4)o3)c3ccccn23)cc(OC)c1OC`, the growth is 104% (inactive). On to `COc1ccc2c(c1)Oc1nc(N)c(C#N)c(N)c1C2Sc1ccc(O)cc1` (stereo not given), for which the growth was 18.8% (inactive). With `COc1ccc(/C(=N\O)c2cc(OC)c(OC)c(OC)c2)c(OC)c1N`, the growth was 29.2% (inactive).

As for `O=C(CN1CCN(c2cc(=O)n(-c3ccccc3)c3ccccc23)CC1)Nc1nc(-c2ccccc2)cs1`, the growth is 13.3% (inactive). Regarding `CNC(=O)c1c(NC(=O)c2cccc(C(F)(F)F)c2)sc2c1CCC(=O)C2`, the growth is -28% (active). As to `CS(=O)(=O)OCC(COS(C)(=O)=O)C(c1ccccc1)c1ccccc1`, the growth is 102% (inactive). On to `Cc1ccc(-c2nc3nc(-c4ccccc4)nc(N4CCN(S(=O)(=O)c5ccccc5)CC4)c3o2)cc1`, for which the growth is 101% (inactive).

As to `CCCCSCC(=O)c1ccccc1`, the growth was 113% (inactive). The same measure for `CCCCCSc1ccc2nc(NC(=O)OCC)sc2c1`: -10.5% (active); for `Cn1c(=O)c2c(nc(Cl)n2CCl)n(C)c1=O`: 106% (inactive); for `COc1cc(-c2nc3sccn3c2-c2ccnc(NCCNS(=O)(=O)c3ccccc3)n2)ccc1F`: 40.2% (inactive).

Regarding `CC1OC(O[C@@H]2[C@H](O)C(CO)OC(O[C@H]3COC(O[C@H]4CC[C@]5(C)[C@H]6CC[C@]78OC[C@@]9(CCC(C)(C)C[C@H]97)[C@H](O)C[C@@]8(C)[C@]6(C)CC[C@H]5C4(C)C)[C@@H](OC4OC(CO)[C@@H](O)[C@@H](O)[C@@H]4O)[C@@H]3O)[C@H]2OC2OC[C@@H](O)[C@@H](O)[C@@H]2O)[C@@H](O)[C@@H](O)[C@H]1O` (stereo not given in full), the growth was -39.3% (active). In the case of `COc1ccc(C(=O)CSc2nc3c(c(Nc4ccc(S(N)(=O)=O)cc4)n2)CCCC3)cc1` it was 108% (inactive); in that of `CCCOC(=O)N[C@H]1CCc2c(Cl)c(OC)c(OC)c(OC)c2-c2ccc(SC)c(=O)cc21`, -18.6% (active); in that of `CN(C)C(=O)C1=NC(CO)C(=O)N(c2ccc(Cl)cc2)N1` (stereo not given), 95.2% (inactive).

With `Cc1nnc(/N=C2\NC(=O)/C(=C/C=C/c3ccccc3)S2)s1`, the growth was 53% (inactive). For `O=c1oc2c(cnc3ccccc32)cc1-c1cccc(Cl)c1`, the growth is 104% (inactive). In the case of `O=C1CCC(=O)CC1` it was 115% (inactive); in that of `Clc1nc(Cl)c2ncn(CC3(Cn4cnc5c(Cl)nc(Cl)nc54)COC3)c2n1`, -60.7% (active). With `CCOC(=O)CC1CSC(c2cccc(Cl)c2)=N1` (stereo not given), the growth is 108% (inactive).
